PubChem BioAssay AID504415 (Broad Institute, 2011)
Potency and affinity values are given separately. Inconclusive results are not listed. Unmarked numbers belong to inactive results.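 How the source made its calls: active means compound lowering the signal whose fitted half-maximal concentration is at most ten times its top tested dose; inconclusive means flat curve with 30 to 70% loss, or poor fit; inactive means the rest.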

assay: viability loss in Mcl1-dependent HMC-1-8 cells, dose response, selectivity assay for A1 inhibitor project, cell-based, luminescence, dry powder (AID 504415); conditions: HMC-1-8 (Mcl1-dependent) viability, Glo luminescence, 24 h; series mostly up to 35 µM; activity change, negative = viability loss: at the top concentration

| SMILES | activity change, negative = viability loss |
| --- | --- |
| O=c1oc2ccccc2c(Cl)c1[N+](=O)[O-] | 23.9% |
| CCOC(=O)N1CCN(c2c([N+](=O)[O-])c(=O)n(C)c3ccccc23)CC1 | 8.34% |
| Cn1c(=O)c([N+](=O)[O-])c(Oc2ccccc2)c2ccccc21 | 12.5% |
| Cc1ccc(Nc2c([N+](=O)[O-])c(=O)oc3ccccc23)cc1 | 10.5% |
| Cc1ccc(Nc2c([N+](=O)[O-])c(=O)n(C)c3ccccc23)cc1 | 5.87% |
